Bioassay records as filed in PubChem BioAssay.
DT40 TDP1 CPT – growth inhibition of DT40 Tdp1-/-;hTDP1 cells with camptothecin (screen for TDP1 inhibitors); chicken DT40 Tdp1-/-;hTDP1 cells + 20 nM CPT, ATP luminescence, 48 h; Potency, µM (series often up to 46.2 µM), inactives show at the top dose activity change, negative = growth inhibition, most hits filed as inhibitors; hit rate 12% among 420,000; AID 686979; also: nearly all actives have a fitted effect of over 55% in size
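Chicken DT40 Tdp1-/- cells stably complemented with human TDP1 were seeded at 400 cells/well in medium containing 20 nM camptothecin, exposed to pin-transferred compounds, and grown at 37 °C for at least 48 hr. Viability was read as ATP luminescence.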
KB-V1 cytotox – KB-V1 MDR subline cytotoxicity; Potency, µM (highest dose often 46.1 µM), most hits filed as cytotoxic; hit rate 3.4% among 400,000; KB-V1 MDR cells viability, CellTiter-Glo, 72 h; also: nearly all actives have a fitted effect of over 60% in size
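Compound-treated KB-V1 multidrug-resistant cells, 72 h, 37 degrees C; viability by CellTiter-Glo. Fitted qHTS curves give the values.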
HT1080 IDH1KD tx – toxicity to HT-1080 IDH1 knockdown cells (counter line); AID 686971; HT-1080 IDH1 knockdown viability, ATP luminescence, 48 h; Potency, µM (top dose mostly 46.1 µM), inactives show at the highest dose activity, negative = toxicity, most hits filed as cytotoxic; hit rate 2% among 360,000;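 also: 0% = DMSO wells and -100% = cell-free medium wells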
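Luminescent ATP read-out (CellTiter-Glo, 10 min at room temperature) after 48 h compound exposure at 37 °C gave viability of IDH1-knockdown HT-1080 cells. Activity was normalised to DMSO and cell-free wells, then fitted as concentration-response curves.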
HT1080NT lethal – kills 2HG-producing HT-1080-NT fibrosarcoma cells; HT-1080-NT fibrosarcoma viability, CellTiter-Glo ATP luminescence, 48 h; Potency, µM (top dose mostly 46.1 µM), for inactives: top-dose activity, negative = less viability, usual class: cytotoxic; hit rate 1.6% among 360,000; AID 686970;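 also: NT is the 2HG producing partner of a matched IDH1 knockdown line; 0% = DMSO-treated cells and -100% = media-only wells without cells; nearly all actives have a fitted effect of over 55% in size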
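HT-1080-NT fibrosarcoma cells (2HG-overproducing), 750 cells/well in RPMI with 5% FBS, dosed after 2 h and incubated 48 h at 37C. CellTiter-Glo luminescence normalized to DMSO and no-cell wells; concentration-response curves fitted and classed.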
KB-3-1 cytotox – KB-3-1 parental cell cytotoxicity. hit rate 1.4% among 400,000. KB-3-1 viability, CellTiter-Glo ATP luminescence, 72 h. Potency, µM (doses to about 46.1 µM), most hits filed as cytotoxic; also: nearly all actives have a fitted effect of over 60% in size
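Viability of parental KB-3-1 cells, measured by CellTiter-Glo luminescence, followed a 72 h incubation at 37 °C with pinned compounds in phenol-red-free DMEM containing 10% FBS.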
TDP1 cell noCPT – qHTS for Inhibitors of human tyrosyl-DNA phosphodiesterase 1 (TDP1): qHTS in cells in absence of CPT. DT40 Tdp1-/- hTDP1 cells, no CPT, ATP luminescence, 48 h. Potency, µM (titrated, usually from 46.2 µM), inactives show at the top dose activity change, negative = growth inhibition, usual class: inhibitors. hit rate 15% among 420,000. AID 686978, 2013; also: nearly all actives have a fitted effect of over 55% in size
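No-CPT arm: Tdp1-/-;hTDP1 DT40 cells (400/well) plus compounds, incubated ≥48 hr at 37 °C. Readout CellTiter-Glo luminescence.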
Active calls of the source: *; i = inactive; ? = inconclusive; . = no result shown; [ ] = remark or other dose. Most compounds without a hit are left out; they make up all but 19% or so of the library. Calls follow the shape of the dose curve; as a rule, active = well fitted curve in the direction sought with a large enough effect; inconclusive = small, poorly fitted or top-dose-only effect, or another doubt; inactive = no such curve, though single readings can be large; an effect the other way counts as inactive or inconclusive. Unless noted, % is scaled to controls: 0 for no effect and ±100 for the full control effect; potency is read from the fitted curve at half-maximal effect.

SMILES	DT40 TDP1 CPT	KB-V1 cytotox	HT1080 IDH1KD tx	HT1080NT lethal	KB-3-1 cytotox	TDP1 cell noCPT
COc1ccc(COC(=O)C2=C(C)NC(=O)NC2c2ccccc2)cc1 (stereo unspecified)	-23%	?	-7%	-1%	i	-17%
Cn1c(=O)c2c(ncn2CC(=O)N2CCN(C(=O)c3ccco3)CC2)n(C)c1=O	2%	i	10%	18%	i	6%
COc1cc2nc(SCC(=O)Nc3ccccc3C)n3nc(CCn4c(C)nc5ccccc54)nc3c2cc1OC	2.9µM*	i	.	.	i	3.3µM*
COc1ccc(/C=N/NC(=O)c2nn(-c3ccc(Cl)cc3)c(=O)c3c(N)scc23)cc1	5.8µM*	i	-21%	-15%	i	2.6µM*
Cn1c(=O)c2c(-c3ccccc3)n(-c3cccc(C#N)c3)cc2n(C)c1=O	16µM*	i	.	.	i	23µM*
Cc1ccc(S(=O)(=O)Nc2ccc3c(c2)CCCN3C(=O)c2cccs2)cc1C	21µM*	i	.	.	i	16µM*
OC(c1ccc2c(c1)OCO2)c1ncc(-c2ccc(Cl)cc2)[nH]1 (stereo unspecified)	?	i	-21%	-16%	i	?
O=C(CCC1N=C2c3ccccc3N=C(SCC(=O)Nc3ccccc3F)N2C1=O)NCc1ccccc1 (stereo unspecified)	?	?	.	.	i	?
COc1ccc(C)cc1NC(=O)NC1CCCc2ccccc21 (stereo unspecified)	-5%	?	-1%	-3%	i	18%
Cn1c(-c2ccc(N)cc2)nc2ccccc21	7%	?	-2%	2%	i	7%
CCOc1ccc(NC(=O)C2CCCCN2S(=O)(=O)c2ccccc2)cc1 (stereo unspecified)	?	?	-14%	2%	?	?
COC(=O)[C@H]1C2CC3c4[nH]c5ccccc5c4CCN3CC2CC[C@@H]1O (stereo partly specified)	-3%	.	.	.	.	-12%
Cc1cccc(-n2c(SCC(=O)N3CC(=O)Nc4ccccc43)nc3ccccc3c2=O)c1	?	i	-20%	?	i	23µM*
CCOC(=O)Nc1sc(C)nc1-c1ccccc1	10%	?	8%	3%	i	-4%
c1coc(CNc2nc(N3CCCCC3)nc3ccccc23)c1	26µM*	?	?	?	?	18µM*
CCOc1cc(/C=C/C(=O)c2ccc(O)cc2)ccc1OCC(=O)N(C)C	?	i	?	-23%	i	?
COc1ccccc1OCC(=O)Nc1nc(C)c(C)s1	3%	?	-7%	-19%	i	?
CCc1ccccc1NC(=S)N(CCN(C)C)Cc1cccs1	-11%	?	14%	0%	i	-26%
CC1CCN(c2nc3c(S(=O)(=O)c4ccc(Cl)cc4)nnn3c3ccsc23)CC1	?	.	.	.	.	16µM*
CC1CC(C)CN(S(=O)(=O)c2ccc3c(c2)NC(=O)C(C)C(=O)N3)C1 (stereo unspecified)	-21%	i	6%	-5%	i	-19%
O=C(COC(=O)C1CC2CCCC(C1)C2=O)Nc1ccccc1 (stereo unspecified)	-18%	i	16%	1%	i	1%
NC(=O)c1ccccc1NC(=O)CN1CCN(Cc2ccc(Cl)cc2Cl)CC1	?	?	-3%	0%	?	23µM*
O=C(NCCCn1ccnc1)C(=O)Nc1ccccc1	16µM*	i	26%	13%	i	?
COC(=O)c1ccc(NC(=O)C23CC4CC(C2)CC(n2cncn2)(C4)C3)cc1	-12%	i	15%	16%	i	-29%
CCN1C/C(=C\c2cc(OC)c(OC)c(OC)c2)C2=NN(c3ccccc3)C(c3cc(OC)c(OC)c(OC)c3)C2C1 (stereo unspecified)	6.5µM*	?	-2%	7%	?	5.8µM*
SMILES	DT40 TDP1 CPT	KB-V1 cytotox	HT1080 IDH1KD tx	HT1080NT lethal	KB-3-1 cytotox	TDP1 cell noCPT
CCOc1ccc(NC(=O)CSC2=Nc3ccccc3C3=NC(CCC(=O)NCc4ccccc4)C(=O)N23)cc1 (stereo unspecified)	?	i	.	.	?	16µM*
CCc1ccc(NC(=O)CCCc2nc(-c3ccco3)no2)cc1	?	i	.	.	i	?
Cc1cc(NC(=O)CN(C)S(=O)(=O)c2ccc3c(c2)CCC(=O)N3)ccc1Br	29µM*	?	.	.	?	21µM*
O=C(NC1CCCC1)c1n[nH]c2ccccc12	2%	i	0%	0%	i	-1%
CCCNC(=O)C1(C)CCCN(Cc2ccc(-c3ccccn3)cc2)C1 (stereo unspecified)	16µM*	i	19%	-2%	i	13µM*
COc1ccccc1N1CCN(C(=O)CCC(=O)N2CCN(c3ccc(F)cc3)CC2)CC1	-30%	i	1%	0%	i	?
O=C(Nc1ccccc1F)c1cnc(N2CCCCC2)c2ccccc12	16µM*	i	.	.	i	23µM*
CCOc1cc(C(=O)OCC(=O)Nc2c(C)cccc2C)ccc1OCC(=O)N1CCOCC1	10%	i	3%	4%	i	-22%
COC(=O)c1cc(CNC(=O)c2cccc(C)c2)cc(NC(=O)c2ccncc2)c1	2%[9.04 µM]	.	.	.	.	-9%
COc1ccc(Cc2nc(-c3ccccc3)no2)cc1	-12%	i	8%	13%	i	-16%
O=C(Nc1ccccc1)c1ccc2c(c1)CCN2S(=O)(=O)c1ccccc1	?	i	-8%	0%	?	?
COc1ccc(NC(=O)c2ccc3ccccc3n2)cc1S(=O)(=O)Nc1ccccc1Cl	?	i	0%	3%	i	23µM*
Cc1nn(-c2ccccc2)c(Cl)c1/C=N\NC(=O)c1cnccn1	-9%	i	11%	3%	i	-5%
Nc1nonc1C(=Nc1ccc(Br)cc1)NO	26µM*	i	-15%	-4%	i	?
CCOc1ccccc1/C=C/C(=O)NCC(=O)N1CCC(N(C)C2CCCCC2C)CC1 (stereo unspecified)	?	i	3%	0%	i	?
CCOc1ccc(NC(=O)c2ccc3[nH]c(=O)c(=O)[nH]c3c2)cc1	0%	i	8%	8%	i	4%
